Measured values as given in PubChem BioAssay (NCATS).
Results filed as inconclusive are left out. Calls of active or inactive are those of the source. The call rests on the fitted dose curve; in most records, active means well fitted inhibition curve with a large enough effect; inconclusive means small, poorly fitted or top-dose-only effect; inactive means flat fitted curve, though single readings scatter.

Legend:
[1] = qHTS profiling for inhibitors of Plasmodium falciparum proliferation (AID 504749);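 further: 0% = DMSO vehicle and full inhibition = artemisinin control; nearly all actives have a fitted effect of over 60% in size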; conditions: P. falciparum in erythrocytes, SYBR Green DNA, 72 h
Summary of the method: (§1)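 SYBR Green fluorescence of parasite DNA, read after lysis and overnight dark incubation, measured growth over 72 h in erythrocyte culture at 0.3% parasitemia and 2.5% hematocrit. Data normalised to DMSO and 0.29 uM artemisinin, with plate-drift correction.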

[2] = tested on: 3D7; test: as above; conditions: P. falciparum in erythrocytes, SYBR Green DNA, 72 h; series mostly up to 28.7 µM
Summary of the method: as §1

[3] = at 28.7 µM (top of the series), parasite line A
[4] = at 28.7 µM (top of the series), parasite line B

COC(=O)CC[C@H](N)C(=O)O
inactive: activity, negative = inhibition [1, 3] 18.1% | activity, negative = inhibition [1, 4] 11.5% | Potency [2]

CN[C@@H]1[C@H](O[C@H]2[C@H](O[C@H]3[C@H](O)[C@@H](O)[C@H](N=C(N)N)[C@@H](O)[C@@H]3N=C(N)N)O[C@@H](C)[C@]2(O)C=O)O[C@@H](CO)[C@H](O)[C@H]1O
inactive: activity, negative = inhibition [1, 3] 5.41% | activity, negative = inhibition [1, 4] 15.5% | Potency [2]

CCN(CC)CCC(=O)N1c2ccccc2Sc2ccc(C(F)(F)F)cc21
inactive: activity, negative = inhibition [1, 3] -4.68% | activity, negative = inhibition [1, 4] -16.3% | Potency [2]

CCCC(=O)O
inactive: activity, negative = inhibition [1, 3] 7.39% | activity, negative = inhibition [1, 4] 16.4% | Potency [2]

NC(=O)C1c2ccccc2CCc2ccccc21
inactive: activity, negative = inhibition [1, 3] -4.87% | activity, negative = inhibition [1, 4] 8.64% | Potency [2]

CC(C)C1=CC2=CC[C@@H]3[C@](C)(CCC[C@@]3(C)C(=O)O)[C@H]2CC1
inactive: activity, negative = inhibition [1, 3] -4.25% | activity, negative = inhibition [1, 4] -11.9% | Potency [2]

CC1=CC(=O)NS(=O)(=O)O1
inactive: activity, negative = inhibition [1, 3] 0.853% | activity, negative = inhibition [1, 4] 6.07% | Potency [2]

OCl
inactive: activity, negative = inhibition [1, 3] 10.5% | activity, negative = inhibition [1, 4] 2% | Potency [2]

CCOC(C)OCC
inactive: activity, negative = inhibition [1, 3] -1.66% | activity, negative = inhibition [1, 4] -9.74% | Potency [2]

Cc1cc(C(=O)NCCc2ccc(S(=O)(=O)NC(=O)NN3CCCCCC3)cc2)no1
inactive: activity, negative = inhibition [1, 3] 7.09% | activity, negative = inhibition [1, 4] 6.94% | Potency [2]

CC(=O)Oc1cc(C(F)(F)F)ccc1C(=O)O
inactive: activity, negative = inhibition ([1]; at 12.8 µM (top of the series), parasite line A) 7.13% | activity, negative = inhibition ([1]; at 12.8 µM (top of the series), parasite line B) 12.5% | Potency [2]

CCCCC(CC)COS(=O)(=O)O (centres undefined)
inactive: activity, negative = inhibition [1, 3] 12.8% | activity, negative = inhibition [1, 4] 12.3% | Potency [2]

CO
inactive: activity, negative = inhibition [1, 3] 8.74% | activity, negative = inhibition [1, 4] -8% | Potency [2]

CC(=O)N[C@@H]1C(O[C@H]2O[C@H](C(=O)O)C(O)[C@H](O)[C@H]2O)[C@H](O)[C@@H](CO)O[C@H]1O[C@@H]1C(C(=O)O)O[C@@H](O[C@H]2[C@H](O)[C@@H](CO)OC(O)[C@@H]2NC(C)=O)[C@H](O)[C@H]1O (some centres undefined)
inactive: activity, negative = inhibition [1, 3] 0.279% | activity, negative = inhibition [1, 4] 2.2% | Potency [2]

CC(C)(C)CC(C)(C)c1ccc(OCCO)cc1
inactive: activity, negative = inhibition [1, 3] -21% | activity, negative = inhibition [1, 4] -13.8% | Potency [2]

CCN(CC)C(=O)c1cccnc1
inactive: activity, negative = inhibition [1, 3] 10.9% | activity, negative = inhibition [1, 4] 11.6% | Potency [2]

Nc1ncnc2c1ncn2[C@H]1CC[C@@H](CO)O1
inactive: activity, negative = inhibition [1, 3] 5.25% | activity, negative = inhibition [1, 4] 9.47% | Potency [2]

OB(O)O
inactive: activity, negative = inhibition [1, 3] 8.7% | activity, negative = inhibition [1, 4] 9.31% | Potency [2]

C=CCCCCCCCCC(=O)OC
inactive: activity, negative = inhibition [1, 3] -4.4% | activity, negative = inhibition [1, 4] 10.1% | Potency [2]

CCC(C)[C@@H](N)C(=O)O (some centres undefined)
inactive: activity, negative = inhibition [1, 3] 11.4% | activity, negative = inhibition [1, 4] 24.4% | Potency [2]

O=C(O)CCC/C=C\C[C@@H]1[C@@H](/C=C/[C@@H](O)COc2cccc(C(F)(F)F)c2)[C@H](O)C[C@@H]1O
inactive: activity, negative = inhibition [1, 3] -5.12% | activity, negative = inhibition [1, 4] -7.34% | Potency [2]

COc1cc(S(C)=O)ccc1-c1nc2ncccc2[nH]1 (centres undefined)
inactive: activity, negative = inhibition [1, 3] 6.38% | activity, negative = inhibition [1, 4] -9.68% | Potency [2]

NC(=O)CC[C@@H]1NC(=O)[C@H](Cc2ccccc2)NC(=O)[C@H](Cc2ccc(O)cc2)NC(=O)[C@@H](N)CSSC[C@@H](C(=O)N2CCC[C@H]2C(=O)N[C@@H](CCCN=C(N)N)C(=O)NCC(N)=O)NC(=O)[C@H](CC(N)=O)NC1=O
inactive: activity, negative = inhibition [1, 3] 1.66% | activity, negative = inhibition [1, 4] -0.62% | Potency [2]

O=P(O)(O)OC[C@H]1O[C@](O)(COP(=O)(O)O)[C@@H](O)[C@@H]1O
inactive: activity, negative = inhibition [1, 3] 8.54% | activity, negative = inhibition [1, 4] 12.4% | Potency [2]

Nc1ncnc2c1ncn2CCOCP(=O)(O)O
inactive: activity, negative = inhibition [1, 3] 14.6% | activity, negative = inhibition [1, 4] 5.72% | Potency [2]

CCC(Cc1c(I)cc(I)c(O)c1I)C(=O)O (centres undefined)
inactive: activity, negative = inhibition [1, 3] 0.0242% | activity, negative = inhibition [1, 4] -1.87% | Potency [2]

O=C(OC1C[C@@H]2CC3C[C@H](C1)N2CC3=O)c1c[nH]c2ccccc12 (some centres undefined)
inactive: activity, negative = inhibition [1, 3] -11.9% | activity, negative = inhibition [1, 4] -12.9% | Potency [2]

[O]=[Bi][O][Bi]=[O]
inactive: activity, negative = inhibition [1, 3] 0.672% | activity, negative = inhibition [1, 4] 4.28% | Potency [2]

CCN(CC)C(=S)S
inactive: activity, negative = inhibition [1, 3] -22.3% | activity, negative = inhibition [1, 4] -18.1% | Potency [2]

O=P(O)(O)OP(=O)(O)OP(=O)(O)O
inactive: activity, negative = inhibition [1, 3] -4.84% | activity, negative = inhibition [1, 4] 8.54% | Potency [2]

[O-][N+](=Nc1ccccc1)c1ccccc1
inactive: activity, negative = inhibition [1, 3] -5.95% | activity, negative = inhibition [1, 4] -6.73% | Potency [2]

[O]=[Bi][O]C(=O)[O][Bi]=[O]
inactive: activity, negative = inhibition [1, 3] 3.84% | activity, negative = inhibition [1, 4] -1.66% | Potency [2]

Cc1cc2nc3c(=O)[nH]c(=O)nc-3n(C[C@H](O)[C@H](O)[C@H](O)COP(=O)(O)OP(=O)(O)OC[C@H]3O[C@@H](n4cnc5c(N)ncnc54)[C@H](O)[C@@H]3O)c2cc1C
inactive: activity, negative = inhibition [1, 3] -1.67% | activity, negative = inhibition [1, 4] 14.9% | Potency [2]
